Source: the supplement of paper PMC4723716

Test system: Plasmodium falciparum NF54 gametocytes
Test: viability index relative to DMSO control (fraction); higher = less gametocyte killing
Conditions: 12.5 µM, incubation time: 72 h
Summary of the method: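 The viability index expresses each well's gametocyte particle count relative to the plate mean of solvent-only wells. Stage I–V P. falciparum NF54 gametocytes (0.50% gametocytemia, 1.25% hematocrit, 40 µl of serum-containing medium) were exposed to compound at 12.5 µM for 72 hr at 37°C under low oxygen in 384-well plates. They were stained for 20 min with 5 µl of 5 µM MitoTracker Red CMXRos, and 5 µl was then transferred into 40 µl of 500 nM dye in serum-free medium for imaging of three fields 30 min later.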

[1] = gametocyte stage: Stage I viability index
[2] = gametocyte stage: Stage II viability index
[3] = gametocyte stage: Stage III viability index
[4] = gametocyte stage: Stage IV viability index
[5] = gametocyte stage: Stage V viability index

| SMILES | viability index [1] | viability index [2] | viability index [3] | viability index [4] | viability index [5] |
| --- | --- | --- | --- | --- | --- |
| CCN(CC)S(=O)(=O)c1ccc(-c2csc(Nc3ccc(C)c(C)c3)n2)cc1 | 0.544 | 0.506 | 0.532 | 0.733 | 0.352 |
| CC(C)c1ccc(CNCC(O)c2ccccc2)cc1 (stereo not given) | 0.032 | 0.118 | 0.492 | 0.568 | 0.648 |
| Cc1sc(NC(=O)c2ccccc2)c(C(c2cccs2)N2CCN(c3ccccc3)CC2)c1C (stereo not given) | 1 | 0.74 | 0.905 | 0.753 | 0.545 |
| CCC(O)c1ccc(Br)cc1NC(=O)c1cccc(Cl)c1 (stereo not given) | 0.0243 | 0.196 | 0.598 | 0.729 | 0.582 |
| CCOc1ccccc1CN1CCc2nc3cc(C(C)(C)C)nn3c(O)c2C1 | 0.89 | 0.7 | 0.583 | 0.737 | 0.597 |
| COc1ccc(Nc2nc(NN=Cc3ccc(O)cc3)nc(Nc3ccc([N+](=O)[O-])cc3)n2)cc1 | 0.00437 | 0.05 | 0.233 | 0.142 | 0 |
| Clc1ccc2[nH]c3c(NCCCN4CCOCC4)ncnc3c2c1 | 0.0298 | 0.444 | 0.979 | 0.918 | 0.813 |
| COc1cccc(O)c1CN1CCC2(CCCN(Cc3ccc(F)cc3)C2)C1 (stereo not given) | 0.0144 | 0.0986 | 0.446 | 0.602 | 0.615 |
| COc1ccc(C2N(C)c3ccccc3N2C)cc1 | 0.939 | 0.93 | 1.01 | 0.964 | 1.07 |
| Cc1cc(NC(=O)c2cccc(C(F)(F)F)c2)n(-c2nc(-c3ccc4c(c3)OCO4)cs2)n1 | 1.26 | 0.943 | 1.1 | 0.951 | 0.956 |
| O=C(Nc1ccc(Cl)cc1C(=O)Nc1ccncc1)c1ccc(Cl)cc1Cl | 0.139 | 0.589 | 0.935 | 0.927 | 0.637 |
| Oc1ccc2ccccc2c1CNc1nc2ccccc2[nH]1 | 0.0376 | 0.182 | 0.512 | 0.462 | 0.273 |
| COc1ccc(C=C2SC(Nc3ccc(F)cc3)=NC2=O)c(OC)c1 | 0.76 | 0.669 | 0.676 | 0.646 | 0.558 |
| COc1ccc(-c2nc(N3CCN(C(=O)C4CCCCC4)CC3)c3c4c(sc3n2)CCCC4)cc1 | 1.05 | 0.922 | 1.06 | 0.915 | 0.779 |
| CCC(c1ccccc1)c1nn2c(-c3cccs3)nnc2s1 (stereo not given) | 1.04 | 0.992 | 1.07 | 0.875 | 0.725 |
| Cc1cc(C)c2c(c1)OCN(Cc1ccccc1Cl)C2 | 0.0442 | 0.13 | 0.569 | 0.663 | 0.615 |

| SMILES | viability index [1] | viability index [2] | viability index [3] | viability index [4] | viability index [5] |
| --- | --- | --- | --- | --- | --- |
| CN(C)c1ccc(N=Cc2ccc(N3CCOCC3)cc2)cc1 | 0.955 | 0.834 | 0.927 | 1.01 | 0.896 |
| COc1ccccc1CNC(=O)CCn1c(=O)[nH]c2ccccc2c1=O | 0.867 | 0.898 | 0.912 | 0.951 | 0.912 |
| Cc1[nH]c(-c2ccc(F)cc2)cc1C(=O)NC1CCN(Cc2ccccc2)CC1 | 0.131 | 0.502 | 0.744 | 0.881 | 1.09 |
| O=C(CSc1nccn2nc(-c3ccccc3)cc12)Nc1cc(C(F)(F)F)ccc1Cl | 0.845 | 0.896 | 0.973 | 1.08 | 1.4 |
| COc1ccc2c(c1OC)C(=O)N1c3ccccc3N=C(c3ccc(C)cc3)CC21 (stereo not given) | 0.899 | 0.674 | 0.951 | 0.94 | 0.987 |
| COc1ccc(CN2CCCC(C(=O)c3ccc(C(F)(F)F)cc3)C2)c(O)c1 (stereo not given) | 0.049 | 0.0866 | 0.365 | 0.554 | 0.779 |
| Cc1cc(Nc2cccc(F)c2)nc(NCc2ccccc2)n1 | 0.0365 | 0.436 | 0.825 | 1.01 | 0.429 |
| Cc1ccc(N2C(=O)C3C(C2=O)C2(c4ccccc4)C(=O)C3(c3ccccc3)C(c3ccccc3)=C2c2ccccc2)cc1 (stereo not given) | 0.733 | 0.916 | 1.14 | 1.03 | 1.01 |
| CN1CCN(c2c3c(c(C#N)c4nc5ccccc5n24)CCC3)CC1 | 1.02 | 0.865 | 1.03 | 1.05 | 0.846 |
| COc1ccc(-c2nc(NC(=O)CS(=O)(=O)c3ccc(F)cc3)sc2C)cc1 | 0.307 | 0.564 | 1.11 | 0.888 | 0.978 |
| CC(NCc1ccccc1)c1cc(Cl)ccc1O (stereo not given) | 0.0221 | 0.121 | 0.44 | 0.574 | 0.923 |
| CC(C)OCc1cc(CN2CCN(c3cccc(Cl)c3)CC2)c(O)c2ncccc12 | 0.00331 | 0.0328 | 0.0297 | 0.0243 | 0.011 |
| CCOC(=O)c1cnc2ccc(OC)cc2c1Nc1ccc(N2CCN(C)CC2)cc1 | 0.0953 | 0.479 | 0.931 | 0.842 | 0.779 |
| Cc1cc(N2CCCC2)nc(Nc2ccc(NC(=O)CCc3ccccc3)cc2)n1 | 0.0734 | 0.0508 | 0.261 | 0.345 | 0.13 |
| COc1cccc(C(=O)NC(c2ccc(C)cc2)c2cc(Cl)c3cccnc3c2O)c1 (stereo not given) | 0.116 | 0.0583 | 0.0814 | 0.247 | 0.039 |
